Entries with a potency or affinity are not part of this list.

These results are taken from ChEMBL document CHEMBL4513146, “CO-ADD screening of Karazin Kharkiv National University (Ukraine) compounds”.

The test system of the assay is Klebsiella pneumoniae. The settings on record: Concentration 32 ug.mL-1;; ASSAY_TEST Inhibition of Bacterial Growth; detection method Absorption (OD600); MEDIA CAMHB; plate type 384well; NBS; CORNING #3640; time 18 hr.
As for `O=S(=O)(c1ccc2nncn2c1)N(Cc1ccccc1F)c1ccc2c(c1)OCCO2`, the Inhibition was found to be 4.19%.
`Cc1ccc(-c2cc3c4nn(CC(=O)Nc5ccccc5Br)c(=O)n4ccn3n2)cc1C`: the Inhibition amounted to 18.24%.
For `CC(C)c1nnc2c(=O)n(CC(=O)Nc3ccc(F)cc3)c3ccccc3n12`, the Inhibition was 21.13%.
Regarding `O=c1c2sccc2n2c(=O)n(Cc3cccc(F)c3)nc2n1Cc1cccs1`, the Inhibition is given as -6.06%.
Regarding `CC(=O)c1ccc(N2CCN(C(=O)CCc3nnc4c5cc(-c6ccccc6)nn5ccn34)CC2)cc1`, the Inhibition is given as 14.87%.
As to `Cc1ccc(-c2ccc3nn(CC(=O)Nc4ccc(Cl)c(C(F)(F)F)c4)c(=O)n3n2)cc1C`, the Inhibition is on record as 0.66%.
With `Cc1ccccc1Cn1nc2c(=O)n(-c3ccc(Br)cc3)ccn2c1=O`, the Inhibition is listed as 14.05%.
With `Cn1c(=O)c2ccc(C(=O)NC3CCCC3)cc2n2c(SCC(=O)Nc3cc(F)ccc3F)nnc12`, the Inhibition is reported as 7.15%.
Turning to `Cc1ccc(C)c(-c2cc3c4nnc(CCC(=O)NCCc5ccc(Cl)cc5)n4ccn3n2)c1`, the Inhibition amounted to 12.88%.
In the case of `CCc1nnc2c(SCC(=O)NCc3ccccc3Cl)nc3ccccc3n12`, the Inhibition amounted to 8.04%.
For the molecule `Cc1ccc(NC(=O)Cn2nc3c(SCc4ccc(Cl)cc4)nccn3c2=O)cc1F`, the Inhibition is 7.4%.
With `Cc1ccc(F)cc1NC(=O)CSc1nnc2ccc(C(=O)Nc3cccc(F)c3)cn12`, the Inhibition came out at 2.35%.
On to `COc1ccc(NC(=O)c2ccc3nn(CC(=O)N4CCN(c5ccccc5)CC4)c(=O)n3c2)cc1`, for which the Inhibition was 0.73%.
As to `COc1ccc(C(C)NC(=O)CCc2nnc3ccc(-c4ccc(C)cc4)nn23)cc1OC` (stereo not given), the Inhibition is 15.87%.
In the case of `COc1cccc(CNC(=O)CSc2nnc3ccc(C(=O)Nc4cccc(F)c4)cn23)c1`, the Inhibition is -3.24%.
With `Cc1ccc(CNC(=O)CSc2nnc3c4cc(-c5ccc(C)cc5)nn4ccn23)cc1`, the Inhibition is listed as 11.71%.
`Cc1cc2nn(CC(=O)Nc3ccccc3)c(=O)n2c(Nc2ccc(C)c(F)c2)n1`: the Inhibition is given as 9.53%.
Next, `O=C(Cn1nc2c(N3CCOCC3)nccn2c1=O)NCc1ccc(F)cc1`: 12.27%; `Cc1ccc(Oc2nccn3c(=O)n(CC(=O)Nc4ccc(Cl)cc4F)nc23)cc1`: 8.24%; `Cc1ccc(C(=O)C(C)Sc2nnc3c(=O)n(-c4ccc(F)c(F)c4)ccn23)cc1C` (stereo not given): -0.54%.
For the molecule `COc1ccc(NC(=O)Cn2nc3cc(C)nc(Nc4cc(C)cc(C)c4)n3c2=O)cc1`, the Inhibition was determined as 10.21%.
With `CCOc1ccc(NC(=O)Cn2c(=O)c3nnc(C(C)C)n3c3ccccc32)cc1` the figure was 4.3%; with `CCCCn1c(=O)c2sccc2n2c(CCC(=O)Nc3ccc(OC(F)(F)F)cc3)nnc12`, 7.36%.
Next, `COc1cc(NC(=O)CSc2nnc3c(=O)n(-c4ccc(C)c(C)c4)ccn23)cc(OC)c1`: 2.77%; `O=C(CSc1nnc2c(=O)n(-c3cccc(F)c3)ccn12)Nc1ccc(Br)cc1`: 9.48%.
Next, `CCCCOc1ccc(-c2cc3c4nnc(SCC(=O)NCc5ccc(C)cc5)n4ccn3n2)cc1`: 3.76%; `CC(=O)c1ccc(NC(=O)Cn2nc3c4cc(-c5ccc(Cl)cc5)nn4ccn3c2=O)cc1`: 16.61%.
Turning to `CC(C)(C)NC(=O)Cn1nc2n(Cc3cccs3)c(=O)c3sccc3n2c1=O`, the Inhibition was determined as 3.31%.
With `CCc1nnc2ccc(S(=O)(=O)N(Cc3ccc(OC)c(F)c3)c3ccccc3)cn12` the figure was -3.43%; with `COc1ccc(CNC(=O)CCc2nnc3ccc(-c4ccccc4)nn23)cc1OC`, 15.01%; with `COc1ccc(-c2cc3c4nn(CC(=O)Nc5c(C)cccc5C)c(=O)n4ccn3n2)cc1`, 9.85%.
For `CC(C)Sc1ccc2nn(CC(=O)Nc3ccc(Br)cc3F)c(=O)n2n1`, the Inhibition came out at 15.2%.
For `COc1ccccc1Cn1c(=O)c2sccc2n2c(=O)n(Cc3cccc(Br)c3)nc12`, the Inhibition is listed as 0.7%.
Consider `COc1ccccc1-n1ccn2c(SCc3ccccc3F)nnc2c1=O`, for which the Inhibition amounted to 11.1%.
Take `Cc1ccc(Oc2nccn3c(=O)n(CC(=O)N4CCN(c5ccc(F)cc5)CC4)nc23)cc1`: the Inhibition is on record as 19.83%.
As for `COc1ccccc1-n1ccn2c(SCC(=O)c3ccc(C)cc3C)nnc2c1=O`, the Inhibition was 6.45%.
With `O=c1c2sccc2n2c(=O)n(Cc3ccc(F)cc3)nc2n1CCc1ccccc1`, the Inhibition is reported as 5.57%.
With `CCOc1ccccc1NC(=O)Cn1nc2c(Oc3cccc(OC)c3)nccn2c1=O` the figure was 8.86%; with `Cc1ccc(Oc2nccn3c(=O)n(CC(=O)Nc4ccccc4F)nc23)cc1`, 2.86%.
With `Cc1ccc(-c2cc3c4nn(CC(=O)Nc5ccc(Br)cc5)c(=O)n4ccn3n2)cc1C` the figure was -3.52%.

For orientation: Inhibition means the change of the read-out against control, counted positive when it falls.
